# Screens deposited in PubChem by National Center for Advancing Translational Sciences (NCATS).
# G9a inh-1 – G9a (human) methyltransferase inhibition; Q96KQ7; G9a H3K9 monomethylation, AlphaScreen, 2 h; Potency, µM (titrated, usually from 102 µM), inactives show at the top dose activity, negative = inhibition, actives largely listed as inhibitors; 350,000 compounds, 8.8% hits; AID 504332; further: on the % scale 0 is the no-effect control and ±100 the full control effect; nearly all actives have a fitted effect of over 75% in size
#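 Compounds were preincubated with 20 nM G9a for 15 min, after which biotinylated H3K9 peptide (500 nM) and SAM (20 uM) started a 2 h room-temperature reaction. Monomethylated product was quantified by antibody-based AlphaScreen chemiluminescence.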
# PLK1 PBD block – PLK1 (human) polo-box domain binding inhibition; Potency, µM, inactives show max response, negative = inhibition, most hits filed as inhibitors; Plk1 PBD binding of FITC phosphopeptide, fluorescence polarization; P53350; AID 720504; 360,000 compounds, 2.8% hits; further: series mostly up to about 57 µM; on the % scale 0 is the no-effect control and ±100 the full control effect; nearly all actives have a fitted effect of over 65% in size
# HP1b chromo inh – blocks HP1-beta chromodomain binding to methylated histone tails; AlphaScreen HP1-beta / biotin-H3K9me3 peptide binding; Potency, µM (top dose mostly 114 µM), inactives show top-dose activity change, negative = inhibition, actives largely listed as inhibitors; 390,000 compounds, 0.56% hits; further: nearly all actives have a fitted effect of over 70% in size
#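 HP1-beta protein (50 nM final) preincubated 30 min at room temperature with biotinylated H3(1-18)K9me3 peptide (50 nM) in PBS pH 7.4, 0.01% Tween-20, then compound added for 30 min. AlphaScreen streptavidin donor/nickel chelate acceptor beads (10 ug/mL final), 30 min dark, luminescence read.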
# ALOX12 inh – blocks human arachidonate 12S-lipoxygenase; P18054; purified 12hLO, xylenol orange hydroperoxide absorbance; Potency, µM (highest dose often 108 µM), without a hit: at the highest dose activity change, negative = inhibition, usual class: inhibitors; 580,000 compounds, 1.1% hits; AID 1671190; further: on the % scale 0 is the no-effect control and ±100 the full control effect
#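 Hydroperoxide product was detected by ferrous iron/xylenol orange as the 573 to 405 nm absorbance ratio. Arachidonic acid at 40 uM (final) was turned over for 30 min at room temperature by 150 nM human 12hLO, pH 7.0 Hepes buffer, after 15 min compound preincubation.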
# BAZ2B block – blocks human BAZ2B; Q9UIF8; AlphaScreen BAZ2B-H3K14Ac peptide displacement; Potency, µM (highest dose often 114 µM), for inactives: at the top dose activity change, negative = inhibition, actives largely listed as inhibitors; 360,000 compounds, 4.4% hits; AID 504333; further: on the % scale 0 is the no-effect control and ±100 the full control effect; nearly all actives have a fitted effect of over 60% in size
#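 In this displacement format the biotinylated H3(5-23) peptide acetylated at Lys14 serves as ligand at 50 nM, with BAZ2B at 50 nM in PBS pH 7.4 containing 0.01% Tween-20. Donor and acceptor beads are 10 ug/mL final.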
# JMJD2A Tudor inh – JMJD2A Tudor domain (human) inhibition. 390,000 compounds, 4.4% hits. AID 504339. Potency, µM (top dose mostly 114 µM), for inactives: top-dose activity change, negative = inhibition, actives largely listed as inhibitors. AlphaScreen JMJD2A-Tudor / H3K4me3 peptide binding; further: on the % scale 0 is the no-effect control and ±100 the full control effect; nearly all actives have a fitted effect of over 50% in size
# G9a inh-2 – confirmation of human histone methyltransferase G9a inhibitors. shares compounds with JMJD2A Tudor inh. G9a H3K9 monomethylation, AlphaScreen, 2 h. Potency, µM, hits mostly inhibitors. 370 compounds, 89% hits. AID 588344; further: nearly all actives have a fitted effect of over 65% in size
# Active calls of the source: *; ? = inconclusive; / = no result shown; [ ] = remark or other dose. Most compounds without a hit are left out; they make up all but 9% or so of the library. The call rests on the fitted dose curve; in most records, active means well fitted curve in the direction sought with a large enough effect; inconclusive means small, poorly fitted or top-dose-only effect, or another doubt; inactive means no such curve, though single readings can be large; an effect the other way counts as inactive or inconclusive. Potency means the concentration at half of the fitted maximal effect.
SMILES,G9a inh-1,PLK1 PBD block,HP1b chromo inh,ALOX12 inh,BAZ2B block,JMJD2A Tudor inh,G9a inh-2
COc1ccc(Cl)cc1NC(=O)c1c(NCc2cccs2)sc2c1CCCC2,1.41µM*,/,-2.4%,?,-38.9%,?,4.08*
O=C(Nc1ccc(C(=O)NCc2ccc(F)cc2)cc1)C1=CSCCO1,1.9%[59 µM],2.4%,27.0%,-9.4%,-1.5%,-14.5%,/
C=CCOc1c(Cl)cc(CNc2ccc(N(C)C)cc2)cc1OC,1.78µM*,-9.5%,15.8µM*,?,25.1µM*,17.8µM*,5.62*
Cc1nc2ccc(CCO)cc2s1,1.12µM*,-18.0%,40.2%,10.4%,1.1%,-6.5%,?
CN(C)c1ccc(CNC(=O)c2cccc(NC(=O)N3CCSc4ncccc43)c2)cc1,2.82µM*,/,-15.0%,6.8%,?,?,17.8*
COc1ccc(C(=O)c2sc(Nc3cccc(OC)c3)c(C(=O)Nc3cccc(C)c3C)c2N)cc1,?,-6.0%,-10.5%,-14.2%,-39.0%,?,4.48*
COc1ccc(NC(=O)C2CC(=O)n3cnnc3S2)cc1 (stereo not drawn),?,?,-65.8%,0.0%,-33.5%,11.2µM*,0.178*
Cc1cc2cc(CCNC(=O)c3ccc(C)c([N+](=O)[O-])c3)c(=O)[nH]c2cc1C,-6.0%[12.7 µM],-7.5%,4.6%,4.4%,5.9%,-20.3%,/
O=C(CSc1nnnn1-c1ccccc1)Nc1ccc(N2CCOCC2)cc1,?,-5.6%,-12.2%,-7.0%,-15.9%,-7.8%,/
COc1cccc(OC)c1C(=O)N1CCN(Cc2ccccc2C(F)(F)F)CC1,?,-13.6%,?,?,20µM*,7.94µM*,4.48*
CN(C)CCNC(=O)NC1CCCCC1,-9.6%[59 µM],-12.1%,14.2%,1.1%,-2.1%,-2.4%,/
Cc1oc(-c2ccccc2Cl)nc1CS(=O)CC(=O)NCc1cccs1 (stereo not drawn),-17.4%,-10.4%,14.5%,11.7%[57.4 µM],3.6%,-25.4%,/
Cc1cc(C)c(S(=O)(=O)Nc2ccc(-c3cn4ccccc4n3)cc2)c(C)c1,?,0.3%,-10.3%,22.7%,?,?,/
O=C(Nc1ccc(C(F)(F)F)cc1)c1cc(S(=O)(=O)NC2CCCCCC2)ccc1F,6.8%[59 µM],/,8.1%,?,3.4%,-22.9%,/
COc1ccc(NC(=O)c2cccnc2)c([N+](=O)[O-])c1,-8.3%[12.7 µM],-5.0%,20.0%,2.3%,-6.3%,-11.4%,/
CC1(C)C(=O)N(CC2CCOCC2)[C@H]2CN(Cc3cccnc3N)C[C@H]2[S+]1(=O)[O-],/,/,/,4.2%[176 µM],/,/,/
CN(C)S(=O)(=O)Nc1cccc(NC(=O)CC23CC4CC(CC(C4)C2)C3)c1,5.4%,-6.7%,23.3%[57 µM],65.6%,1.1%,-0.7%,/
Cc1cc(C)nc(OC(C(=O)O)C(OCCC(C)C)(c2ccccc2)c2ccccc2)n1 (stereo not drawn),4.0%,-24.7%,22.3%,?,-17.2%,-13.3%,/
CN(C)c1ccc(NC(=O)Nc2ccc3snnc3c2)cc1,1.26µM*,-11.5%,-27.4%,11.1%,-35.1%,-15.8%,1.59*
N#CC1(NC(=O)COC(=O)c2ccc(-c3ccc(O)cc3)cc2)CCCCC1,11.7%[12.7 µM],0.0%,12.1%,101.9%,-0.8%,-19.1%,/
COc1cccc(NC(=O)C2CC(=O)n3cnnc3S2)c1 (stereo not drawn),0.631µM*,?,-74.5%,?,?,17.8µM*,0.178*
CCOc1ccc(CNc2ccc(N3CCCC3)cc2)cc1,?,?,-30.0%,?,17.8µM*,63.1µM*,0.893*
O=C(N/N=C1/CC2C=CCC12)c1cccs1 (stereo not drawn),-19.6%,-0.3%,46.3%,491.4%,-20.1%,4.5%,/
CCOC(=O)Cn1c(=O)cc(C)c2c(C)nn(-c3cccc(F)c3)c21,51.0%[59 µM],/,-4.9%,-9.1%,29.6%,25.7%,/
CC/C=C/CN1CCC2(Cc3ccccc3CNC2=O)C1 (stereo not drawn),/,/,/,12.8%[12.5 µM],/,/,/
CCN1c2ccccc2NC2N=C(OC)C(c3ccccc3)C21 (stereo not drawn),?,-13.9%,?,/,44.7µM*,50.1µM*,11.2*
COc1ccc(OC)c(CN2CCN(C(=O)c3cccc4ccccc34)CC2)c1,2.51µM*,5.0%,22.4µM*,?,39.8µM*,10µM*,22.4*
Cc1ccc(C)n1C1C(=O)N(C)c2ccccc21 (stereo not drawn),/,/,/,-69.4%,/,/,/
CCOC(=O)N1CCc2c(sc(NCc3cccs3)c2C(=O)Nc2cc(Cl)ccc2OC)C1,1.12µM*,/,19.2%,?,-23.8%,?,2.29*
COc1ccc(OC)c(/C=N/NC2=NS(=O)(=O)c3ccccc32)c1,35.9%,-6.9%,35.2%,8.5%,12.8%,-11.0%,/
